The values below come from PubChem BioAssay (NCI).

The panel holds about 83,000 compounds, 20% with a hit somewhere; the sample as a whole holds those more often.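 Note: values are percent growth. 100 is the growth of untreated cells, values between 100 and 0 indicate rising inhibition; between -100 and 0 indicates cell death.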 A number with no mark means an inactive call. Calls of active or inactive are those of the source. How the source made its calls: active means growth percent below 10; inactive means the rest.

Assay in all cases: NCI-60 one-dose screen, 48 h (100 = growth as untreated, 0 = no growth, -100 = all killed)
What all share (conditions): 10 µM unless noted

Experiment [1] deals with HCT-15 colon.
In experiment [2] the test system is HT29 colon.
In experiment [3] the test system is SNB-75 CNS.
The subject of experiment [4] is U251 CNS.
Experiment [5] relates to PC-3 prostate.
Experiment [6] has as its system SK-MEL-5 melanoma.
In experiment [7] the test system is UACC-62 melanoma.
Experiment [8] has as its system LOX IMVI melanoma.
Experiment [9] concerns SK-MEL-28 melanoma.

With `O=C1Nc2ccccc2/C1=C/c1cn(C(=O)c2ccc(Cl)cc2)c2ccccc12`, the growth in [1] was 92.1%; in [2], 110%; in experiment [3] it was 87.7%; in [4], 99.4%; in experiment [5], 95.7%; in [6], 97.7%. In addition, the values for the growth in [7], in experiment [8] and in experiment [9] were 89.3%, 100% and 93%, respectively.
As to `CS(=O)(=O)c1ccc(Nc2nc(N[C@H]3CCCC[C@H]3N)nc3cc[nH]c(=O)c23)cc1`, the growth was 102% in experiment [1]; 15.5% in experiment [2]; 4.36% (active) in experiment [3]; 4.89% (active) in experiment [4]; 14.2% in experiment [5]; -40.1% (active) in [6]. In addition, the growth in experiment [7] is -33.9% (active); in [8], -10.7% (active); in experiment [9], 3.17% (active).
As to `C[n+]1cc2cc(C(N)=O)[nH]c3c(=N)c(Cl)c(N)c1c23`, the growth is 42.1% in experiment [1]; 35.3% in experiment [2]; 86.3% in experiment [3]; 62.2% in [4]; 48.4% in [5]; 79.2% in experiment [6]. Further, the growth is 78% in experiment [7], 64.2% in [8] and 109% in experiment [9].
As for `CC1SC(c2ccc(OCc3ccccc3)cc2)N(NC(=O)C(O)(c2ccccc2)c2ccccc2)C1=O` (centres undefined), the growth was 60.9% in experiment [1]; 38.1% in experiment [2]; 77.5% in experiment [3]; 66% in experiment [4]; 30.1% in experiment [5]; 94.9% in [6]. For the same compound, the growth was 63.7% in experiment [7], 58.9% in experiment [8] and 78.2% in experiment [9].
Take `Cc1ccccc1NC(=O)N/C(N)=N/c1nc(-c2cccc([N+](=O)[O-])c2)cs1`: the growth in [1] was 24.8%; in experiment [2], 17.1%; in experiment [3], -9.74% (active); in experiment [4], 40.4%; in experiment [5] it was 58%; in experiment [6], 49.3%. Also, the figures for the growth in experiment [7], in experiment [8] and in [9] were 34.1%, -10.5% (active) and 54.1%, respectively.
`NC(=O)c1ccc[n+]([C@@H]2O[C@H](COP(=O)([O-])OP(=O)(O)OC[C@H]3O[C@@H](n4cnc5c(N)ncnc54)[C@H](O)[C@@H]3O)[C@@H](O)[C@H]2O)c1`: the growth in [1] was 97.3%; in experiment [2], 106%; in [3] it was 104%; in experiment [4], 99.5%; in [5], 114%; in experiment [6], 112%. In addition, the values for the growth in [7], in experiment [8] and in experiment [9] were 119%, 92.9% and 103%, respectively.
